D1 potentiator: potentiators of human D1 dopamine receptor; P21728; HEK293 TREx D1 cells, calcium flux, dopamine EC20 potentiation; potentiation, % at 10 µM; hit rate 0.036% among 360,000; AID 504651; in the data active = potentiation above about 30%
Target sequence (P21728 whole entry, looked up): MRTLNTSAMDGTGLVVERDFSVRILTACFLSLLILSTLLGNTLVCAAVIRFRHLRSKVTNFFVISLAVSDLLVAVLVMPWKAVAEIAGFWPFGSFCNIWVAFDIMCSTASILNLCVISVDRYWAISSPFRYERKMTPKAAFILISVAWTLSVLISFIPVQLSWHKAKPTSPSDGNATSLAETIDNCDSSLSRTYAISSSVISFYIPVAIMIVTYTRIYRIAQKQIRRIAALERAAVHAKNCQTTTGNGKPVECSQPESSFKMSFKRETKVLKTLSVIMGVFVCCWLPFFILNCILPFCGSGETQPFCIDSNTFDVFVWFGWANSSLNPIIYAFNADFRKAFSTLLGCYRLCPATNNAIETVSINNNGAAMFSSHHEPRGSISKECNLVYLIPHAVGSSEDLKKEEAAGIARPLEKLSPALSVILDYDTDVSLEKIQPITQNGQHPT
DRD3 antagonist: blocks the human D3 dopamine receptor; AID 652054; D3R cells, DiscoveRx beta-arrestin luminescence, antagonist mode; hits give low values; hit rate 2.5% among 360,000; max response, negative = inhibition, %; P35462; in the data active = max response below about -50%; inconclusive = no clear call, values can overlap the other calls
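Cells plated overnight at 1500 cells/well, then exposed to library compounds with dopamine controls for 90 minutes at 37 degrees C. DiscoveRx reagent added for 30–60 minutes at room temperature; luminescence read, quantitative HTS format.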
D1 agonist: agonists of human D1 dopamine receptor; P21728; HEK293 T-REx D1 cells, calcium flux, agonist mode; activation, % at 2 µM; hit rate 1% among 360,000; in the data active = activation above about 30%
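Inducible HEK293 T-REx D1 cells, force-coupled to calcium signalling, were plated at 4000 cells/well with tetracycline and held overnight at 30 C. After no-wash calcium dye loading, compound-evoked calcium rise over 180 s flagged agonists.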
DRD3 agonist: agonists of human D3 dopamine receptor; P35462; D3R DiscoveRx beta-arrestin cells, luminescence, 90 min; max activation, %; hit rate 0.58% among 410,000; AID 652048; in the data active = max activation above about 30%
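Agonist mode: compounds and dopamine controls were applied to plated cells for 90 min at 37 degrees C after an overnight attachment at 1500 cells/well. Luminescent read-out followed 30 - 60 minutes at room temperature with DiscoveRx detection reagent.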
D1 antagonist: blocks dopamine activation of the human D1 receptor. activity change, negative = inhibition, % at 10 µM. AID 504652. HEK293 TREx D1 cells, calcium flux, dopamine EC80; hits give low values. hit rate 3.2% among 360,000; in the data active = activity change below about -30%
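Using tetracycline-induced force-coupled D1 Hek293 cells and a calcium dye, signals were followed for 180 s after compound, then for 180 s after EC80 dopamine, to detect inhibitors.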
Hits are given with their value; - = inactive; ? = inconclusive; . = not tested or not shown. Shown are actives, neighbours in structure and some others; about 6.1% of the full set was active somewhere.

SMILES	D1 potentiator	DRD3 antagonist	D1 agonist	DRD3 agonist	D1 antagonist
CCOc1ccccc1CNC(=O)CN1C(=O)CCCc2ccccc21	-	.	-	-	-
COc1ccccc1CNC(=O)CC(C)C	-	-	-	-	-32
COc1cc2c(cc1Cl)/C(=C\CCN(C)C)c1ccccc1S2	-	-92.4	-	-	-40.9
CC(=O)c1c(C)[nH]c(C(=O)NCCC2=CCCCC2)c1C	-	-57	-	-	-
CCn1c(N2CCN(S(=O)(=O)c3ccc(Cl)cc3)CC2)nc2ccccc21	-	-	-	44	-
Cc1ccc(OCCn2nnc3sc4c(c3c2=O)CCC(C)C4)cc1 (stereo unspecified)	-	.	-	-	-
CC(C)c1ccc(C2NC(=O)c3c(sc4c3CCN(C)C4)N2)cc1 (stereo unspecified)	-	.	-	-	-
O=C1OC(c2ccccc2)=C/C1=C\N1CCOCC1	-	?	-	-	-
O=C(Cn1ccc2cc(S(=O)(=O)N3CCCCCC3)ccc21)NCc1cccc(Cl)c1	-	.	-	-	-
Cc1ccc(NC2=C(Cl)C(=O)OC2OC(=O)c2ccco2)cc1C (stereo unspecified)	-	-	-	-	-30
CCCN(CCC)S(=O)(=O)c1ccc(N2CCCCS2(=O)=O)cc1	-	.	-	-	-
C(=C\c1ccccc1)/CN1CCN(C(CCc2ccccc2)c2nnnn2-c2ccc3c(c2)OCCO3)CC1 (stereo unspecified)	.	-109.6	.	-	.
COc1ccc2oc(-c3ccc(C)c(NC(=O)c4ccc5c(c4)OCCO5)c3)nc2c1	-	.	-	-	-
CC(=O)c1cc(-c2ccc(F)cc2)n(CC(=O)NC2CCC(C)CC2)c1C (stereo unspecified)	-	.	-	-	-
CN1CCN(c2ccc(NC(=O)c3ccc(Oc4ccccc4)cc3)cc2)CC1	.	-	-	-	-58
Cc1ccc(C(=O)NCC(c2ccc3c(c2)OCO3)N2CCN(c3ccc(F)cc3)CC2)cc1 (stereo unspecified)	-	.	-	-	-
CCN(C(=O)CSc1nc2ccccc2n1CC(=O)NCc1ccc(OC)cc1)c1ccccc1	-	.	35.4	-	-
COc1ccc(N[C@@H]2CCN3C(=O)c4ccccc4[C@@H]3C[C@H]2O)cc1	.	-	.	-	.
Nc1nc(N)c2cc(Sc3ccc4ccccc4c3)ccc2n1	-	-	33	-	-
COc1cc(CNC23CC4CC(CC(C4)C2)C3)ccc1OCc1ccccc1	-	-	85	-	-40
Cc1cccc(NC(=O)c2c(NC(=O)c3ccccc3)sc3c2CCCC3)c1	-	.	-	-	-
CC1(c2ccc(OC(F)F)cc2)NC(=O)N(/N=C/c2c(O)ccc3ccccc23)C1=O (stereo unspecified)	-	-	32	-	-
CCOc1ccc(CCNC(=O)c2sc3nc4n(c(=O)c3c2C)CCCC4)cc1OCC	-	.	-	-	-
COc1ccccc1NC(=O)CNC(=O)Cn1c(C)cc2ccccc2c1=O	-	-	-	-	-65
CC(C)CC(=O)OC(C)(C)[C@@H]1Cc2c(ccc3ccc(=O)oc23)O1	.	-	.	-	.
SMILES	D1 potentiator	DRD3 antagonist	D1 agonist	DRD3 agonist	D1 antagonist
Nc1ccccc1SC(CC(=O)c1ccccc1)c1ccc([N+](=O)[O-])cc1 (stereo unspecified)	.	-51	.	-	.
CC(C)(C)OC(=O)N1CCC(c2c(C(=O)NCc3ccco3)cnn2-c2ccccc2Cl)CC1	-	.	-	-	-
COc1cccc(NS(=O)(=O)c2ccc3c(c2)N(C)C(=O)CC(=O)N3C)c1	-	.	-	-	-
NS(=O)(=O)c1ccc(NC(=O)Nc2cccc(Cl)c2)cc1	-	-	-	-	-32
CC(C)NC(=O)NC(=O)COC(=O)/C=C/c1ccc2c(c1)OCO2	-	-	-	-	-30.4
CCc1ccccc1-n1c2c(cc(-c3nc(-c4ccc(Cl)cc4)cs3)c1=O)C(=O)CC(C)(C)C2	-	.	-	-	-
O=C(CCN1C(=O)COc2ccccc21)NCCCN1CCN(c2ccccc2F)CC1	-	-	-	-	-40
CC(C)NC(=S)NC(=O)/C=C/c1ccc(F)cc1	-	-	-	-	-81
Cc1cc2nn(-c3ccc(F)cc3)nc2cc1NC(=O)c1cccc2c(Cl)cccc12	-	.	-	-	-
CN(C)S(=O)(=O)c1ccc(NC(=O)C2CC3C=CC2C3)cc1 (stereo unspecified)	-	-	-	-	-30
CN(CC(=O)Nc1ccc(F)cc1F)S(=O)(=O)c1cccc2nsnc12	-	.	-	-	-
O=C(O)CC1S/C(=N/N=C/C2CC=CCC2)NC1=O (stereo unspecified)	-	?	-	-	-35
CC(=O)Nc1ccc(S(=O)(=O)N2CCN(c3cc(C)ccc3C)CC2)cc1	-	-	-	-	-
Cc1oc2ccc(O)c(CN(C)Cc3ccccc3)c2c1C(=O)Nc1cccc(C(F)(F)F)c1	-	.	-	-	-
O=C(CCN1CCc2ccccc2C1)Nc1ccc(F)c(F)c1	-	-103	-	-	-
CC(C)c1ccc(NC(=O)CN(Cc2ccccc2)S(C)(=O)=O)cc1	-	-	42	-	-
CCCCN(C(=O)c1ccc2c(c1)NC(=O)CS2)c1ccccc1	.	-	-	-	-35.9
Oc1ccc(Cc2ccccc2)c2cccnc12	.	-	.	-	.
COc1ccc(OC)c(NC(=O)CNC(=O)Cn2c(C)cc3ccccc3c2=O)c1	-	-	-	-	-
CCCOc1ccc(CNC(=O)C2CCCN(c3nc4c(C)cc(C)cc4s3)C2)cc1 (stereo unspecified)	-	.	-	-	-
O=C(c1cccs1)c1cn(CCOc2ccccc2F)c2ccccc12	-	.	-	-	-
COC(=O)c1c(-c2ccc(C)cc2)csc1NC(=O)Cc1ccc(OC)c(OC)c1	-	-	-	32	-
O=C(CSc1n[nH]c(-c2ccncc2)n1)c1ccccc1	-	-	-	-	-
O=C(NCc1ccccc1Cl)C1CCN(S(=O)(=O)Cc2ccccc2)CC1	-	.	-	-	-
O=c1[nH]c(=S)n(-c2ccc(Br)cc2)c2ncccc12	.	-	.	-	.
SMILES	D1 potentiator	DRD3 antagonist	D1 agonist	DRD3 agonist	D1 antagonist
COCCN(C(=O)COC(=O)C1=COCCO1)c1c(N)n(Cc2ccccc2)c(=O)[nH]c1=O	-	-	-	-	-61.5
Cc1ccc(CN2CCN(Cc3ccc(C)s3)CC2CCO)cc1 (stereo unspecified)	-	-96	-	-	-
CCn1cc(S(=O)(=O)c2cccc(Cl)c2)c(=O)c2cc(F)c(N3CCN(C)CC3)cc21	-	.	-	-	-
O=C(Nc1nnc(-c2ccc3c(c2)CCCC3)o1)C1CCCCC1	-	-	-	-	-46
Fc1ccccc1N1CCN(CCCc2ccccc2)CC1	-	-92.4	-	-	-63.2
CCCN(CCC)Cc1cc2ccccc2c2c1COC2	-	-64	-	-	-
COc1ccc(CNC(=O)C(c2ccc(C)o2)N(Cc2cccs2)C(=O)Cc2cccs2)cc1 (stereo unspecified)	-	-57	-	-	-
COc1ccc(CCNC(=O)CCCn2c(=O)c3ccccc3n(Cc3ccccc3)c2=O)cc1OC	-	.	-	-	-

Source: PubChem (National Center for Advancing Translational Sciences (NCATS))
